Ten targets from the supplement of paper PMC10849652 can be followed below.

Experiment in all cases: log2 fold change, soluble protein after heating vs DMSO (PISA); higher = thermal stabilisation; K562 cells, 10 uM, 30 min; active = over 0.2 and 3.5 SD of the protein, either way, in both replicates (recomputed)
Compound in assay [1]: NC(=O)Nc1cc(-c2cccc(F)c2)sc1C(=O)N[C@H]1CCCNC1
In short, it runs like this:
(§1)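 K562 cells at 2×10^6 cells/mL were exposed to 10 μM compound for 30 min, then aliquots were heated for 3 min across 48°C-58°C, pooled, and extracted in PBS containing 0.5% NP-40 at 4°C. The supernatant after 21,000xg for 90 min was taken as soluble protein and measured by TMTpro 16plex LC-MS/MS with channel sums equalised. Thermal stability is reported relative to control samples, with values from duplicates. Fold changes are given on a log2 scale.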

Compound in assay [2]: NC(=O)c1cnc(N[C@@H]2CCCC[C@@H]2N)nc1Nc1cccc(-n2nccn2)c1
In short, it runs like this: as §1

Compound in assay [3]: NC1(c2ccc(-c3nc4ccn5c(=O)[nH]nc5c4cc3-c3ccccc3)cc2)CCC1
A digest of the protocol: as §1

Compound in assay [4]: NCC(=O)Nc1ccc(-n2nc(C(F)(F)F)cc2-c2ccc3c(ccc4ccccc43)c2)cc1
A digest of the protocol:
as §1

Compound in the next assay: Nc1ccccc1NC(=O)c1ccc(CNC(=O)OCc2cccnc2)cc1 [entinostat]
A digest of the protocol:
as §1

Compound in a further assay: O=C(CCCCCCC(=O)Nc1ccccc1)NO [vorinostat]
In short, it runs like this:
as §1

Compound in a further assay: O=C(CCCCCCNC(=O)c1cnc(N(c2ccccc2)c2ccccc2Cl)nc1)NO [citarinostat]
In short, it runs like this:
as §1

Compound in the next assay: O=C(O)c1ccc2c(c1)nc(Nc1cccc(Cl)c1)c1ccncc12 [silmitasertib]
A digest of the protocol: as §1

Compound in assay [5]: O=C1NC(=O)C(c2cnc3ccccn23)=C1c1cn2c3c(cc(F)cc13)CN(C(=O)N1CCCCC1)CC2
A digest of the protocol:
as §1

Compound in assay [6]: c1cc(OCCN2CCCCC2)cc(-c2n[nH]c3ccc(-c4nnc[nH]4)cc23)c1
A digest of the protocol:
as §1

Compound in another assay: c1cn2cc(-c3ccc4cn[nH]c4c3)nc(Nc3ccc(N4CCOCC4)cc3)c2n1 [entospletinib]
In short, it runs like this: as §1

Targets with a hit are over-represented here; the source holds about 7,900 in all. About 0.6% of all pairs of compound and target were hits. A number with no mark means an inactive call.

Chain of UniProt Q5JRX3 (Q5JRX3 whole entry, looked up): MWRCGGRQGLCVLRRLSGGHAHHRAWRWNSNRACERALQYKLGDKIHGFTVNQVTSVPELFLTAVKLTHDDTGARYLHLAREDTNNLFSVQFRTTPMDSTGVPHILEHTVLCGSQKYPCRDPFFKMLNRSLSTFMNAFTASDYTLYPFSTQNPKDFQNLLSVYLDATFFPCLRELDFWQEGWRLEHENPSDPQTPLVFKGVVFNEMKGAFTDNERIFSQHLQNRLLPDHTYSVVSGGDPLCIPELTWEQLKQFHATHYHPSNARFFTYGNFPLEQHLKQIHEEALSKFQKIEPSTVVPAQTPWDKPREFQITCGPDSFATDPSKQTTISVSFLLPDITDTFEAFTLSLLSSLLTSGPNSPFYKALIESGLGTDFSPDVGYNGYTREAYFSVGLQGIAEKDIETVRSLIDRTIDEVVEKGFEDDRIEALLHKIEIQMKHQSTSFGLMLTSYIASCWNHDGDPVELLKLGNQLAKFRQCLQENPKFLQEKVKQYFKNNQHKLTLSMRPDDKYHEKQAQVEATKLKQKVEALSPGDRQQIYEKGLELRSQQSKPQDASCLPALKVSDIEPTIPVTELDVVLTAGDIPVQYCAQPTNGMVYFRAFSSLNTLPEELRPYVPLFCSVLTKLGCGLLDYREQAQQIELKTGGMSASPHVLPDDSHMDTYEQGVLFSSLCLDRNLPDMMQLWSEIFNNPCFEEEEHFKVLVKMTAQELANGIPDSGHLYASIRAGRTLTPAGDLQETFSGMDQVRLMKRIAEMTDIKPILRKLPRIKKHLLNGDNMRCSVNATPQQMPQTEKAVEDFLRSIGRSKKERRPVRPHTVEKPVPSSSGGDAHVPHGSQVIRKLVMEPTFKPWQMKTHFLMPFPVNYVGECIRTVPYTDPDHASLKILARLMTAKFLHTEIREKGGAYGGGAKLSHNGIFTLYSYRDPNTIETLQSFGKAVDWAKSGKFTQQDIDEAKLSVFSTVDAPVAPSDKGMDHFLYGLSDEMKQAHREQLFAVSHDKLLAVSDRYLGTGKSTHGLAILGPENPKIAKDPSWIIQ
Chain of UniProt Q8WUA2 (Q8WUA2 whole entry, looked up): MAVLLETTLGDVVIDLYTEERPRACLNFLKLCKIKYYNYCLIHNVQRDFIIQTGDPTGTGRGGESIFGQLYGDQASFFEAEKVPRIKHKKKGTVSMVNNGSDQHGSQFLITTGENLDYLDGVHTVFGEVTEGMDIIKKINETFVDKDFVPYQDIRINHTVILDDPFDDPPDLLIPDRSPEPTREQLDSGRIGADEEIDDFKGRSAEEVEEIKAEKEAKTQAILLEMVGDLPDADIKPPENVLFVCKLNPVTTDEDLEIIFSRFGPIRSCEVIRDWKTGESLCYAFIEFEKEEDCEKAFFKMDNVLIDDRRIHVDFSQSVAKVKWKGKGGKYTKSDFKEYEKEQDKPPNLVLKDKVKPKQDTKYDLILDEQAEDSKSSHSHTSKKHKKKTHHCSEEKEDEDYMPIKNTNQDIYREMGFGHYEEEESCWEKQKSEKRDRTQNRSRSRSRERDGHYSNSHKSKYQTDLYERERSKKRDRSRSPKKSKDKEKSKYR
Chain of UniProt Q9H0R6 (Q9H0R6 whole entry, looked up): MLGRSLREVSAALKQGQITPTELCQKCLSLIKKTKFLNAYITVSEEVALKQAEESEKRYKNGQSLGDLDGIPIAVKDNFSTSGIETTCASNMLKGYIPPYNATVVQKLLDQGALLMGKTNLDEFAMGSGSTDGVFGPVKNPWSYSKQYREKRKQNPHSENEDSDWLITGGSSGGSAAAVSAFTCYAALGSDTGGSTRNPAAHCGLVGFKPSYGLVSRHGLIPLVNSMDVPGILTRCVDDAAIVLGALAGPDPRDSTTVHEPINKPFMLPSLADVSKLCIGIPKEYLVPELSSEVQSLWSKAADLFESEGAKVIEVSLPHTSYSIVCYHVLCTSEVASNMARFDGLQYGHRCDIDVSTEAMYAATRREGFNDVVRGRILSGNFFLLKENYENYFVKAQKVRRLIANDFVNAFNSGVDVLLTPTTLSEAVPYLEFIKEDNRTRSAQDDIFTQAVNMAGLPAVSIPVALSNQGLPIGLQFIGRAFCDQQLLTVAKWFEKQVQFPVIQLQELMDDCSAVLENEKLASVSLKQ
Chain of UniProt P42785 (P42785 whole entry, looked up): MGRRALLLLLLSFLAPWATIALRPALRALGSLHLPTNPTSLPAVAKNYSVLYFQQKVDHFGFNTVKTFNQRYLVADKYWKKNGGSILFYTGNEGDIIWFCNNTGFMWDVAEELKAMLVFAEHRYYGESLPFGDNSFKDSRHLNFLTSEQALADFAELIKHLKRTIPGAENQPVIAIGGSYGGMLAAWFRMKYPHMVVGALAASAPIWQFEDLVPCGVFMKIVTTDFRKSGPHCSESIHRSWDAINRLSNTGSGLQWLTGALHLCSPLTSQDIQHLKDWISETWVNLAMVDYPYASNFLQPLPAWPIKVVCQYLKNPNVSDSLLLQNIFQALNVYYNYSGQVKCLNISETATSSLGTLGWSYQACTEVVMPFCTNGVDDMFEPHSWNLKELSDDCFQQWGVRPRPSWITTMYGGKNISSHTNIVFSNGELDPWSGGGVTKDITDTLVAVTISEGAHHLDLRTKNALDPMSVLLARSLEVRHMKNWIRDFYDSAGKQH
Chain of UniProt Q15111 (Q15111 whole entry, looked up): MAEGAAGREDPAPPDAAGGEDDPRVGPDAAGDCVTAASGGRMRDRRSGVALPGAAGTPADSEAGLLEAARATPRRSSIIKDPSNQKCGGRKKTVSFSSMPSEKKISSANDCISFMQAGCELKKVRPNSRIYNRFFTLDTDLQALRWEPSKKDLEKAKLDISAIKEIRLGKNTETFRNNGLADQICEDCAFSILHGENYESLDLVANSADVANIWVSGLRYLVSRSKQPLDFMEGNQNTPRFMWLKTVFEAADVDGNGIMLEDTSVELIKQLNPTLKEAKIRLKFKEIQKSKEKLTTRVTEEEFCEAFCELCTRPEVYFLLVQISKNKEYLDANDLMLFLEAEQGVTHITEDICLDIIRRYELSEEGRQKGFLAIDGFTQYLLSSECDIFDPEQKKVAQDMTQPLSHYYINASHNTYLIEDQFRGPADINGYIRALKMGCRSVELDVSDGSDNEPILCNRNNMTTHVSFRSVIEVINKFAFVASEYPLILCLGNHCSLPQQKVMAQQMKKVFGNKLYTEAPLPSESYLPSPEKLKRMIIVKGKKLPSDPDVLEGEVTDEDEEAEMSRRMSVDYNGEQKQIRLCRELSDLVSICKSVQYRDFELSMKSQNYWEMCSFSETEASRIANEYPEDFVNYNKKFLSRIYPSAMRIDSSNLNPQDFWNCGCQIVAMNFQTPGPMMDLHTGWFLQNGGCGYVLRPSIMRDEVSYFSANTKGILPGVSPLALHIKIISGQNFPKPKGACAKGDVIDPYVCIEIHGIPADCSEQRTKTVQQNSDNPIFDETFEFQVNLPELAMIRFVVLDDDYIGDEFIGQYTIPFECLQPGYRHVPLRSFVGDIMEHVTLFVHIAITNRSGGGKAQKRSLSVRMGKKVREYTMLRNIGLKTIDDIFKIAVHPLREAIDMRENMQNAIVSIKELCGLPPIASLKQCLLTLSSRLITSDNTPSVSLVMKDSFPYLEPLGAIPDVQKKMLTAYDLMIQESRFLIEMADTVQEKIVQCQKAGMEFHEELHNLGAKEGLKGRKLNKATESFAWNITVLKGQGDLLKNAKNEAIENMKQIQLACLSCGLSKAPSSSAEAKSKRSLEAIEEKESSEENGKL
Chain of UniProt Q8TBX8 (Q8TBX8 whole entry, looked up): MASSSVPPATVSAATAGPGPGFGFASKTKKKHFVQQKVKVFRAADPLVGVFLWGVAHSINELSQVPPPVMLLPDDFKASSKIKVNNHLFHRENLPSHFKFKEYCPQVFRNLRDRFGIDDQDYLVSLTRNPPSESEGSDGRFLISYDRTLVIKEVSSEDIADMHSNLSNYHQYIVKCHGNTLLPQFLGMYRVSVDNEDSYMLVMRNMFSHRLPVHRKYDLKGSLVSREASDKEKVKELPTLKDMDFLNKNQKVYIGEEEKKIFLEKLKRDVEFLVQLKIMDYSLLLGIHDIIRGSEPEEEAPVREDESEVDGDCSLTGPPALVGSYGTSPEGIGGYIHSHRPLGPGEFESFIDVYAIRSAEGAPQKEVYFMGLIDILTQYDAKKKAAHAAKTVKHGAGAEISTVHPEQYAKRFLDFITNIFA
Chain of UniProt Q9Y3E5 (Q9Y3E5 whole entry, looked up): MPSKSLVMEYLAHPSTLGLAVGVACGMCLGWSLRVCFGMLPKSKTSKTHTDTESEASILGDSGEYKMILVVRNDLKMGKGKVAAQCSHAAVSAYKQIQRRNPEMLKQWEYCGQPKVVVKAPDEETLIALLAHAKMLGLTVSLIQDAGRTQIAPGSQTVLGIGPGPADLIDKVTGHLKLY
Chain of UniProt Q93096 (Q93096 whole entry, looked up): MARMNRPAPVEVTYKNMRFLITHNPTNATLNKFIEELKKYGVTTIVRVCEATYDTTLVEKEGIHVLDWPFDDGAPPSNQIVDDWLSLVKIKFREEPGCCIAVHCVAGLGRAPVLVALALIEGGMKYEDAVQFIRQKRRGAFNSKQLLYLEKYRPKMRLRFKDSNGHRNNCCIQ

Regarding PLCL1 (UniProt Q15111), the log2 fold change in assay [1] is 0.05; in [2], -0.035; in [3] it was -0.069; in [4], -0.01; with entinostat, 0.043; with vorinostat, -0.012. In addition, the log2 fold change in the assay with citarinostat is 0.02; in the assay with silmitasertib it was -0.475; in assay [5], -0.854 (active); in assay [6] it was 0.05; in the assay with entospletinib it was -0.099.
On to PARN (UniProt O95453), for which the log2 fold change in assay [1] is 0.012; in assay [2] it was -0.042; in assay [3] it was -0.1; in assay [4] it was -0.087; with entinostat it was 0.015; in the assay with vorinostat, 0.03. In addition, the log2 fold change with citarinostat was 0.056; with silmitasertib it was 0.028; in [5], -0.069; in assay [6], -0.082; with entospletinib, -0.06.
PRCP (UniProt P42785): the log2 fold change is 0.013 in [1]; 0.005 in assay [2]; -0.106 in assay [3]; 0.008 in assay [4]; 0.035 with entinostat; 0.005 in the assay with vorinostat. Further, the log2 fold change was 0.028 in the assay with citarinostat; 0 with silmitasertib; -0.014 in assay [5]; 0.044 in [6]; -0.062 with entospletinib.
Take PIP4K2C (UniProt Q8TBX8): the log2 fold change in assay [1] is 0.016; in assay [2], 0.192; in [3], -0.125; in [4] it was 0.293; with entinostat it was -0.027; with vorinostat, -0.071. Moreover, the log2 fold change with citarinostat is -0.036; with silmitasertib it was 0.497; in assay [5] it was 0.12; in assay [6], 0.036; with entospletinib it was -0.031.
PTRH2 (UniProt Q9Y3E5): the log2 fold change in [1] is -0.061; in [2], 0.018; in assay [3], -0.001; in assay [4], 0.004; with entinostat, -0.016; in the assay with vorinostat, -0.002. The log2 fold change is 0.047 with citarinostat; 0.007 in the assay with silmitasertib; -0.089 in assay [5]; 0.005 in assay [6]; 0.019 with entospletinib.
QRSL1 (UniProt Q9H0R6): the log2 fold change in assay [1] was -0.092; in assay [2] it was -0.007; in assay [3] it was -0.218; in [4], -0.089; with entinostat, 0.006; with vorinostat, -0.063. The log2 fold change with citarinostat was 0.053; with silmitasertib, -0.049; in assay [5] it was -0.084; in assay [6], -0.036; with entospletinib, -0.008.
For PTP4A1 (UniProt Q93096), the log2 fold change in [1] was -0.035; in [2] it was -0.202; in assay [3], -0.007; in assay [4], 0.016; in the assay with entinostat, 0.039; in the assay with vorinostat, -0.029. Also, the log2 fold change with citarinostat is 0.063; with silmitasertib, -0.001; in assay [5], -0.075; in [6] it was 0.059; with entospletinib, 0.
With PITRM1 isoform 2 (UniProt Q5JRX3), the log2 fold change was 0.116 in assay [1]; -0.077 in assay [2]; -0.051 in [3]; -0.061 in assay [4]; 0.097 with entinostat; 0.089 in the assay with vorinostat. In addition, the log2 fold change is 0.104 in the assay with citarinostat; -0.045 in the assay with silmitasertib; 0.05 in assay [5]; 0.096 in assay [6]; -0.103 in the assay with entospletinib.
PSMD1 (UniProt Q99460): the log2 fold change in assay [1] was 0.086; in assay [2], 0.007; in assay [3], -0.013; in [4], 0.068; with entinostat, 0.006; with vorinostat, 0.013. For the same target, the log2 fold change with citarinostat is 0.014; with silmitasertib, -0.019; in [5], 0.094; in assay [6] it was -0.057; with entospletinib it was -0.012.
As to PPIL4 (UniProt Q8WUA2), the log2 fold change in assay [1] is -0.021; in assay [2], -0.085; in assay [3] it was 0.002; in [4], -0.071; with entinostat, 0.011; in the assay with vorinostat, 0.016. Besides, the log2 fold change with citarinostat is 0.033; in the assay with silmitasertib it was -0.005; in assay [5], -0.005; in assay [6] it was -0.1; with entospletinib, 0.035.
